In PubChem BioAssay (NCATS) one finds Potency data, which are given here for 30 molecules.

SMILES strings stand for the structures. Values joined by “and” are separate entries in the source; they are usually repeats but may differ in a detail not shown here. Equal values may be shown once. Inconclusive results are not listed. A call without a number means that no potency is given here. Active and inactive are the calls of the source. Calls follow the shape of the dose curve; as a rule, active = well fitted inhibition curve with a large enough effect; inconclusive = small, poorly fitted or top-dose-only effect; inactive = no such curve, though single readings can be large or run the other way.

One assay relates to Zika virus NS2B-NS3 protease (linked construct). Kind of assay: 384 well plate NINDS Rhodamine confirmatory qHTS for Zika virus inhibitors (AID 1347164). Also: nearly all actives have a fitted effect of over 65% in size. Also: potency is read from the fitted curve at half-maximal effect. To be noted: rhodamine-110 peptide substrate fluorescence; series mostly up to 1 mM. In a few lines: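 Compounds are incubated about 15 minutes with linked protease (5, 30 or 60 nM final). Rhodamine 110-tagged Ac-LKRR substrate (10 microM final) is added and fluorescence measured after 25 minutes.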
In general terms: In qHTS, concentration-response curves come from the screen itself.
`CCOC(=O)c1ccc(N2C(=O)c3n[nH]c(-c4cccs4)c3C2c2ccc(Cl)cc2Cl)cc1` (stereo not drawn): the Potency was 44.7 µM (active).

For the molecule `Nc1c(N=Nc2ccc([N+](=O)[O-])cc2)c(S(=O)(=O)O)cc2cc(S(=O)(=O)O)c(/C=C/c3ccccc3)c(O)c12`, the Potency is 14.1 µM (active).

Take `O=C(OCc1cc(=O)n2nc(C3CC3)sc2n1)c1ccc(NC(=O)c2ccccc2Cl)cc1`: the Potency result was “inactive”.

`Cc1c(C2(c3cc(C(C)C)c(O)c(Br)c3C)OS(=O)(=O)c3ccccc32)cc(C(C)C)c(O)c1Br`: the Potency is 17.8 µM (active).

`O=C(Nc1ccc(C(=O)Nc2ccc(C(=O)Nc3ccc(S(=O)(=O)O)c4cc(S(=O)(=O)O)cc(S(=O)(=O)O)c34)cc2)cc1)Nc1ccc(C(=O)Nc2ccc(C(=O)Nc3ccc(S(=O)(=O)O)c4cc(S(=O)(=O)O)cc(S(=O)(=O)O)c34)cc2)cc1`: the Potency is 2.51 µM (active).

As for `CCS(=O)(=O)c1cccc(C(=O)Nc2ccc(-c3nc4ccccc4s3)c(O)c2)c1`, the Potency is 14.1 µM (active).

As for `O=C(O)c1ccccc1-c1c2cc(I)c(=O)c(I)c-2oc2c(I)c(O)c(I)cc12`, the Potency entry is “inactive”.

`O=C(Nc1cc(C(=O)Nc2ccc(S(=O)(=O)O)cc2S(=O)(=O)O)cc(C(=O)Nc2ccc(S(=O)(=O)O)cc2S(=O)(=O)O)c1)Nc1cc(C(=O)Nc2ccc(S(=O)(=O)O)cc2S(=O)(=O)O)cc(C(=O)Nc2ccc(S(=O)(=O)O)cc2S(=O)(=O)O)c1`: the Potency was 3.55 µM (active) and 3.16 µM (active).

Regarding `COc1ccc(NS(=O)(=O)c2ccc3c(c2)[C@H]2C=CC[C@H]2[C@@H](c2ccc(C(=O)O)cc2)N3)cc1`, the Potency is 20 µM (active).

For `Cc1ccc(NC(=O)c2ccc3c(O)c(S(=O)(=O)c4ccccc4)c(=O)[nH]c3c2)cc1Cl`, the Potency was 44.7 µM (active).

In the case of `O=c1c(O)cc(C2Oc3cc(O)cc(O)c3CC2O)cc2c(C3Oc4cc(O)cc(O)c4CC3O)cc(O)c(O)c12` (stereo not drawn), the Potency entry was “inactive”.

Regarding `CC(=O)Nc1ccc(S(=O)(=O)O)c2cc(S(=O)(=O)O)c(N=Nc3ccc(N=Nc4ccc(S(=O)(=O)O)cc4)c4ccc(S(=O)(=O)O)cc34)c(O)c12`, the Potency was 3.98 µM (active).

Tested on in a further assay: not listed separately
Kind of assay: Tertiary RLuc qRT-PCR qHTS assay for Zika virus inhibitors (AID 1347169). Also: top concentration of the series differs between compounds; nearly all actives have a fitted effect of over 55% in size. Conditions: infected Vero cells, reporter luminescence, 48-72 h; series mostly up to 1.74 µM. In a few lines:
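Orthogonal cell-based infection assay using recombinant ZIKV-RLuc (Cambodian) in Vero cells; compound added prior to virus at MOI 1-2. Incubation lasts 48-72 hrs at 37 degrees C before live-cell Renilla substrate is added and luminescence measured.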
On the technique in general: Real-time PCR tracks product formation cycle by cycle.
For `CCOC(=O)c1c(-c2ccccc2)csc1NC(=O)c1cc(-c2ccc(Cl)cc2)on1`, the Potency result was “inactive”.

`CCCCOC(=O)c1ccc(NC(=O)c2ccc3c(c2)CCN3S(=O)(=O)c2ccccc2)cc1`: the Potency result was “inactive”.

Regarding `CCS(=O)(=O)c1cccc(C(=O)Nc2ccc(-c3nc4ccccc4s3)c(O)c2)c1`, the Potency entry was “inactive”.

As to `N#C/C(=C\c1ccc(-c2cc(Cl)ccc2Cl)o1)C(=O)Nc1ccccc1C(=O)O`, the Potency result was “inactive”.

`O=C(Nc1cccc(C(=O)OCc2cc(=O)n3c4c(sc3n2)CCCC4)c1)c1cccc(Cl)c1`: the Potency entry was “inactive”.

With `CC(C)c1ccc(Nc2sc(C(=O)c3ccccc3)c(N)c2S(=O)(=O)c2ccccc2)cc1`, the Potency entry is “inactive”.

On to `O=C(Nc1ccccc1C(=O)OCc1cc(=O)n2c3c(sc2n1)CCCC3)c1cccc(Cl)c1`, for which the Potency result is “inactive”.

Turning to `COc1ccc(OC)c(Nc2sc(C(=O)c3ccccc3)c(N)c2S(=O)(=O)c2ccccc2)c1`, the Potency result is “inactive”.

As to `Cc1ccc(NC(=O)c2ccc3c(O)c(S(=O)(=O)c4ccccc4)c(=O)[nH]c3c2)cc1Cl`, the Potency entry is “inactive”.

For the molecule `COc1ccc(S(=O)(=O)c2c(Nc3ccc(C)cc3)sc(C(=O)c3ccc4c(c3)OCO4)c2N)cc1`, the Potency entry is “inactive”.

In the case of `CCOC(=O)c1ccc(NC(=O)c2nc(SCc3ccc(F)cc3)ncc2Cl)cc1`, the Potency result is “inactive”.

`O=C(Nc1ccc(C(=O)OCc2cc(=O)n3nc(C4CC4)sc3n2)cc1)c1ccccc1`: the Potency entry is “inactive”.

As for `O=C(Nc1ccccc1C(=O)OCc1cc(=O)n2c3c(sc2n1)CCCC3)c1ccc(Cl)cc1`, the Potency entry was “inactive”.

Take `O=C(Nc1ccccc1C(=O)OCc1cc(=O)n2nc(C3CC3)sc2n1)c1cccc(Cl)c1`: the Potency result was “inactive”.

For `CC(=O)Nc1ccc(S(=O)(=O)O)c2cc(S(=O)(=O)O)c(N=Nc3ccc(N=Nc4ccc(S(=O)(=O)O)cc4)c4ccc(S(=O)(=O)O)cc34)c(O)c12`, the Potency result is “inactive”.

As for `CC(C)c1nn2c(=O)cc(COC(=O)c3ccccc3NC(=O)c3cccc(Cl)c3)nc2s1`, the Potency entry is “inactive”.

On to `O=C(CNC(=O)c1ccccc1F)OCc1cc(=O)n2nc(C3CCCCC3)sc2n1`, for which the Potency entry is “inactive”.

Take `COc1ccc2c(c1)Oc1nc(-c3ccc(C)s3)nc(SCC(=O)Nc3cccc(C(=O)O)c3)c1C2`: the Potency result is “inactive”.

`CC(Oc1ccccc1)C(=O)Nc1ccc(C(=O)OCc2cc(=O)n3nc(C(C)C)sc3n2)cc1` (stereo not drawn): the Potency result was “inactive”.

Consider `CCCCc1nn2c(=O)cc(COC(=O)c3ccc(NC(=O)c4cccs4)cc3)nc2s1`, for which the Potency result was “inactive”.

Take `O=C(COC(=O)c1cccc(NC(=O)c2ccc(Br)cc2)c1)c1ccc(Cl)cc1`: the Potency entry is “inactive”.
